In PubChem BioAssay (NCI):
Compounds without any hit were thinned out: in the full panel of roughly 79,000, 15% have a hit. Values without a mark were called inactive. Calls of active or inactive are those of the source. Cut-off read from the data, not from the text of the source: active = growth inhibition above about 70%; inactive = the rest.

How the values were obtained:
[1] = NCI Yeast Anticancer Drug Screen. Data for the rad50 strain (AID 155);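 note: 0% = growth of vehicle-only cultures of the same strain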; conditions: S. cerevisiae rad50 strain growth inhibition, active compounds read high
Summary of the method: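 Vehicle-treated cultures provide the reference for the growth inhibition reported for compound-exposed, repair-deficient yeast.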

[2] = NCI Yeast Anticancer Drug Screen. Data for the mec2-1 strain (AID 157); conditions: S. cerevisiae mec2-1 strain, active compounds read high
Summary of the method: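 Compounds were applied to mec2-1 yeast cells. Their growth was then compared with that of vehicle-treated cultures to give growth inhibition.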

[3] = NCI Yeast Anticancer Drug Screen. Data for the sgs1 mgt1 strain (AID 161);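 note: 0% = growth of cultures given vehicle only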; conditions: S. cerevisiae sgs1 mgt1 strain, active compounds read high
Summary of the method: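 Compounds are added to genetically altered yeast, and growth is compared with cultures given vehicle alone to give percent inhibition.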

[4] = NCI Yeast Anticancer Drug Screen. Data for the cln2 rad14 strain (AID 165);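 note: 0% = growth equal to vehicle treated cultures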; conditions: S. cerevisiae cln2 rad14 strain, active compounds read high
Summary of the method: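 Strain: cln2 rad14 yeast, altered in cell cycle control and DNA damage repair. Read-out: growth inhibition vs vehicle.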

[5] = NCI Yeast Anticancer Drug Screen. Data for the bub3 strain (AID 167); conditions: S. cerevisiae bub3 mutant strain, active compounds read high
Summary of the method: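 Mutant yeast screening strain plus compound; vehicle-treated cultures serve as the 0% inhibition reference.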

[6] = NCI Yeast Anticancer Drug Screen. Data for the mlh1 rad18 strain (AID 175); conditions: S. cerevisiae mlh1 rad18 strain growth inhibition, active compounds read high
Summary of the method: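 A repair-deficient yeast strain is exposed to test compound, and growth is scored relative to vehicle-treated controls.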

[7] = at 5.0 µM (retest, dose inferred, filed as 0.5)
[8] = at 50.0 µM (retest, dose inferred, filed as 5.0)

SMILES	growth inhibition [1, 7]	growth inhibition [1, 8]	growth inhibition ([1]; at 50.0 µM)	growth inhibition [2, 7]	growth inhibition [2, 8]	growth inhibition ([2]; at 50.0 µM)	growth inhibition [3, 7]	growth inhibition [3, 8]	growth inhibition ([3]; at 50.0 µM)	growth inhibition [4, 7]	growth inhibition [4, 8]	growth inhibition ([4]; at 50.0 µM)	growth inhibition [5, 7]	growth inhibition [5, 8]	growth inhibition ([5]; at 50.0 µM)	growth inhibition [6, 7]	growth inhibition [6, 8]	growth inhibition ([6]; at 50.0 µM)
CC(CSc1n[nH]c(=S)s1)c1ccccc1 (configuration not stated)	7%	93% (active)	97.1% (active)	11%	96% (active)	95.8% (active)	14%	96% (active)	95.8% (active)	1%	93% (active)	95.2% (active)	23%	94% (active)	96.3% (active)	12%	94% (active)	95.1% (active)
COC(=O)C(=[N+]=[N-])C(=O)c1ccc([N+](=O)[O-])o1	32%	98% (active)	56.1%	10%	99% (active)	55.5%	18%	98% (active)	51.8%	8%	99% (active)	98.5% (active)	6%	99% (active)	48.5%	25%	99% (active)	98.7% (active)
C/C(=N\NC(=S)N1CC2CCC(CC2)C1)c1ccccn1	33%	65%	86.7% (active)	13%	73% (active)	89.7% (active)	26%	76% (active)	88.8% (active)	23%	81% (active)	79.1% (active)	21%	80% (active)	88.7% (active)	25%	68%	92.3% (active)
COc1ccc2c(c1)C(N)=C(c1ccccc1)C2=O	14%	15%	70.2% (active)	16%	8%	28.2%	16%	28%	63.1%	17%	10%	0.55%	24%	19%	59.2%	21%	9%	-31.8%
CCN(CC)CCNC(Cc1ccccc1)c1ccc(OCc2ccccc2)cc1 (configuration not stated)	39%	98% (active)	86.7% (active)	28%	98% (active)	42.4%	42%	99% (active)	72% (active)	35%	94% (active)	57.2%	49%	99% (active)	87.6% (active)	47%	98% (active)	84.8% (active)
CC(C)(C)c1ccc(CCO)cc1	-10%	7%	33.5%	-2%	-4%	5.35%	-3%	-5%	12.2%	-2%	-4%	-8.05%	0%	6%	-4.15%	-5%	2%	19.9%
CCCCN(CCCC)CCCCCCCCCCO	-2%	-2%	45.4%	-1%	1%	36.2%	1%	1%	52.6%	2%	0%	4.2%	3%	7%	70% (active)	-1%	-1%	25.4%
CC1(C)CCC[C@]2(C)[C@@H](C=O)C(C=O)=CC[C@@H]12	25%	90% (active)	91.3% (active)	23%	96% (active)	90.8% (active)	22%	84% (active)	88.4% (active)	23%	81% (active)	90.2% (active)	19%	88% (active)	90.3% (active)	21%	91% (active)	86.9% (active)
CCC1C[N+]2=C(c3cc(OC)c(OC)cc3CC2)c2c1cc1n2CCc2cc(OC)c(OC)cc2-1 (configuration not stated)	99% (active)	99% (active)	93% (active)	100% (active)	99% (active)	94.8% (active)	99% (active)	99% (active)	94.5% (active)	96% (active)	99% (active)	92.8% (active)	99% (active)	99% (active)	93.5% (active)	97% (active)	99% (active)	93.6% (active)
CCCc1cc(=O)oc2c3c(c4c(c12)OC(C)(C)CC4)OC(C)[C@H](C)[C@@H]3O (some centres not stated)	36%	90% (active)	83.7% (active)	36%	92% (active)	85.6% (active)	28%	90% (active)	80.2% (active)	27%	93% (active)	85.2% (active)	12%	90% (active)	80.1% (active)	31%	94% (active)	77% (active)
Oc1ccc(Nc2ccc3ccccc3c2)cc1	9%	97% (active)	97.5% (active)	-5%	98% (active)	98.5% (active)	3%	98% (active)	88.9% (active)	-5%	98% (active)	97.5% (active)	-5%	96% (active)	98% (active)	-1%	98% (active)	97.6% (active)
Nc1cccc2cccc([N+](=O)[O-])c12	-142%	-39%	10.8%	-47%	-40%	11.4%	-52%	1%	16%	-63%	-10%	62%	-74%	-86%	-19.9%	-130%	-68%	21.4%
Cc1nc([N+](=O)[O-])c(Sc2nncc(-c3ccccc3)n2)n1C	8%	34%	97.3% (active)	4%	38%	97.5% (active)	7%	28%	95% (active)	-5%	9%	93% (active)	1%	21%	97.6% (active)	8%	43%	97.5% (active)
CC1=C(C2=C(C)C(=O)C(=O)c3cc(C)ccc32)c2ccc(C)cc2C(=O)C1=O	89% (active)	98% (active)	86.7% (active)	95% (active)	99% (active)	91.5% (active)	98% (active)	99% (active)	91.8% (active)	71% (active)	98% (active)	89.8% (active)	98% (active)	99% (active)	90.9% (active)	97% (active)	99% (active)	91% (active)
CC12CCC(O)CC1=CCC1C2CCC2(C)C3=NN=CC3CC12 (configuration not stated)	38%	99% (active)	96.6% (active)	16%	100% (active)	99.4% (active)	35%	100% (active)	98.5% (active)	7%	100% (active)	99.2% (active)	31%	100% (active)	99.3% (active)	50%	100% (active)	99.5% (active)
CCNc1nnnn1CC	-37%	1%	-2.5%	-2%	-2%	2.1%	0%	5%	-5.35%	2%	4%	12.3%	-1%	-2%	22.9%	6%	18%	2.8%
CCCCCCCCCCCC[n+]1ccccc1 (tested in a mixture with another compound)	34%	96% (active)	99.1% (active)	91% (active)	96% (active)	99.1% (active)	31%	97% (active)	99.1% (active)	18%	94% (active)	98.5% (active)	88% (active)	96% (active)	99.2% (active)	21%	95% (active)	99% (active)
O=C/C=C/c1ccc([N+](=O)[O-])cc1	24%	98% (active)	80.4% (active)	49%	100% (active)	83.5% (active)	18%	98% (active)	95.5% (active)	8%	98% (active)	46.7%	17%	99% (active)	95.3% (active)	72% (active)	99% (active)	90.5% (active)
S=C=Nc1ccc(N2CCOCC2)cc1	96% (active)	99% (active)	99.3% (active)	31%	100% (active)	99.7% (active)	41%	99% (active)	99.7% (active)	10%	99% (active)	96.3% (active)	26%	98% (active)	99.2% (active)	33%	99% (active)	99.2% (active)
